Experimental data published in PubChem BioAssay (NCATS).
Inconclusive results are not listed. A number with no mark means an inactive call. The call rests on the fitted dose curve; in most records, active means well fitted inhibition curve with a large enough effect; inconclusive means small, poorly fitted or top-dose-only effect; inactive means no such curve, though single readings can be large or run the other way. Peptide text beside a SMILES is read from it. * marks the point of attachment. βNA = c1ccc2cc(N*)ccc2c1; Cbz = O=C(OCc1ccccc1)*

Each molecule was assayed against Retinaldehyde dehydrogenase 3 (Homo sapiens) (UniProt P47895) (assay: qHTS for Inhibitors of the Aldehyde Dehydrogenase Family (ALDH1A3) Primary screen (AID 2061315;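 further: plate controls were DMSO vehicle for no effect and reference inhibitor for full effect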)). Details: ALDH inhibition qHTS; series mostly up to 56 µM; activity change, negative = inhibition: at the top concentration.

| Structure (SMILES) | activity change, negative = inhibition |
| --- | --- |
| O=C1NC2CCCCN2C12CCN(CCCN1c3ccccc3CCc3ccc(Cl)cc31)CC2 (stereo not given) | -3.57% |
| CCOC(=O)c1cc(C#N)c(N2CCC(C(=O)NS(=O)(=O)Cc3ccccc3)CC2)nc1C | -1.51% |
| C=C(C)C1CCC2(C(=O)O)CCC3(C)C(CCC4C5(C)C(C=O)C(O)C(C)(C)C5CCC43C)C12 (stereo not given) | 5.56% [at 28 µM] |
| CC[C@]12CCCN3CCc4c(n(c5ccccc45)C(=O)C1)[C@@H]32 | 1.14% |
| C=C1CC[C@@H](O)[C@]2(C)C[C@H]3OC(=O)C(=C)[C@H]3CC12 (stereo not given in full) | 8.77% |
| CC1(C)C[C@@H]2[C@H](C1)[C@@]1(C)C[C@]13C(O)OC[C@]3(O)[C@H]2O (stereo not given in full) | 7.97% |
| CC(C)/C=C1\NC(=O)C(C(C)C)n2c1nc1c(c2=O)C=CC=CO1 (stereo not given) | 7.3% |
| O=C(/C=C/c1ccc(O)cc1)OC[C@H]1O[C@@H](OC(=O)/C=C/c2ccccc2)[C@H](O)[C@@H](O)[C@@H]1O | -3.95% [at 28 µM] |
| O=C(Cc1ccccc1)OC[C@H]1O[C@H](O[C@H]2O[C@H](CO)[C@@H](O)[C@H](O)[C@H]2O)[C@H](O)[C@@H](O)[C@@H]1O | 0.541% [at 28 µM] |
| CC(C)CC(NC(=O)OCc1ccccc1)C(=O)NC(CC(C)C)C(=O)NC(CCC(=O)O)C(=O)Nc1ccc2ccccc2c1 (stereo not drawn) (Cbz-Leu-Leu-Glu-βNA; configuration not given here) | 2.48% |
| COc1cc(C(CO)CO[C@@H]2O[C@H](CO)[C@@H](O)[C@H](O)[C@H]2O)ccc1O (stereo not given in full) | -3.77% |
| COC(=O)[C@H](Cc1cccc(C(=N)N)c1)[C@@H](C)NC(=O)c1ccc(-c2cc[n+]([O-])cc2)cc1 | 4.7% |
| CC(=O)O[C@H]1[C@H](Oc2ccccc2COC(=O)C2(O)C=CCCC2=O)O[C@H](CO)[C@@H](O)[C@@H]1O (stereo not given in full) | 95.5% [at 28 µM] |
| CC(C)CCC(=O)CC1c2ccccc2C(=O)N1c1ccc2ccc(Cl)nc2n1 (stereo not given) | -11.8% |
| C[C@@H]1CC[C@]2(C(=O)O[C@@H]3O[C@H](CO[C@@H]4O[C@H](CO)[C@@H](O[C@@H]5O[C@@H](C)[C@H](O)[C@@H](O)[C@H]5O)[C@H](O)[C@H]4O)[C@@H](O)[C@H](O)[C@H]3O)CC[C@]3(C)C(=CCC4[C@@]5(C)C[C@@H](O)[C@H](O)[C@@](C)(CO)C5CC[C@]43C)C2[C@H]1C (stereo not given in full) | 14.5% [at 16.9 µM] |
| C=C1C(=O)O[C@@H]2C[C@H](C)C3=CC(=O)[C@H](O)[C@@]3(C)C[C@H]12 | -16.6% |
| CC1(C)CCCC2(C)C1C(=O)C=C(C(=O)O)C2(O)C(=O)O (stereo not given) | -4.9% |
| CC(C)(O)C1CC(=O)C2(C)C(CCC3(C)C(c4ccoc4)OC(=O)C4OC432)C12CCC(=O)OC2 (stereo not given) | -2.39% [at 28 µM] |
| C/C(=C/CO)CC[C@H]1[C@]2(C)C[C@H](O)CC(C)(C)[C@H]2CC[C@]1(C)O | 11.5% |
| CC(=O)N[C@@H](CCCCN)C(=O)N(C)[C@@H](CC(C)C)C(=O)N[C@H](C(=O)N(C)[C@@H](Cc1ccccc1)C(=O)N[C@H](Cc1ccccc1)C(N)=O)C(C)C | 0.0688% [at 5.59 µM] |
| COC1OC(O)C2(CCC3(O2)C(C)CC2OC(=O)C4(C)CCCC3(C)C24)C1O (stereo not given) | -13.2% |
| Cc1ccn(-c2cc(Cl)ccc2[C@@H](Oc2cc(-c3ccc(C[C@H](N)C(=O)O)cc3)nc(N)n2)C(F)(F)F)n1 | 36.1% |
| C=C1CC[C@]2(C(=O)O[C@@H]3O[C@H](CO)[C@@H](O)[C@H](O)[C@H]3O)CC[C@]3(C)C(=CCC4[C@@]5(C)C[C@H](O)[C@@H](O[C@@H]6O[C@H](C(=O)O)[C@@H](O)[C@H](O)[C@H]6O)[C@](C)(C=O)C5CC[C@]43C)C2C1 (stereo not given in full) | -7.42% [at 16.9 µM] |
| Cn1cc(S(C)=O)c(=O)c2ccc(F)cc21 (stereo not given) | 3.98% |
| COC(=O)C1=CO[C@@H](O[C@@H]2O[C@H](CO)[C@@H](O)[C@H](O)[C@H]2O)[C@@H]2[C@@](C)(O)[C@@H](O)C[C@]12O | 2.18% [at 28 µM] |
| CCC[C@@H]1O[C@@H]2C[C@H]3[C@@H]4CCC5=CC(=O)C=C[C@]5(C)[C@H]4[C@@H](O)C[C@]3(C)[C@]2(C(=O)CO)O1 | -4.47% |
| CC1(C)CC[C@]2(C(=O)O)[C@H](O)C[C@]3(C)C(=CCC4[C@@]5(C)CC[C@H](O[C@@H]6OC[C@@H](O)[C@H](O)[C@H]6O)[C@@](C)(C(=O)O)C5CC[C@]43C)[C@@H]2C1 (stereo not given in full) | 14.4% [at 16.9 µM] |
| CC(=O)c1[nH]cc(CCC(=O)O)c1CC(=O)O | 0.728% |
| C=CC(C)(O)CC/C=C(\C)C(=O)OC1C(O)C(CO)OC(OC(=O)C23CCC(C)(C)CC2C2=CCC4C5(C)CCC(OC6OC(COC7OCC(OC(C)=O)C(O)C7OC7OC(COC(C)=O)C(O)C(O)C7O)C(O)C(O)C6O)C(C)(C)C5CCC4(C)C2(C)C(O)C3O)C1OC1OCC(OC2OCC(O)C(OC3OCC(O)C(O)C3O)C2O)C(O)C1O (stereo not given) | 15% [at 11.2 µM] |
| CCOc1ccc(-n2c(C(C)N(Cc3cccnc3)C(=O)Cc3ccc(F)c(C(F)(F)F)c3)nc3ncccc3c2=O)cc1 (stereo not given) | 14.4% |
